# Screens: PubChem, National Center for Advancing Translational Sciences (NCATS)
# Compounds with a hit are over-represented: about 2.6% of the library has one in this group of screens.
# HTT promoter inh – Primary qHTS for Identification of Small Molecule Inhibitors of Huntingtin Promoter Activity; HEK293 HTT promoter firefly luciferase reporter, 24 h; Potency, µM (doses to about 57.5 µM), for the others: at the highest dose activity change, negative = inhibition, usual class: inhibitors; actives 0.93% (n = 48,000); note: nearly all actives have a fitted effect of over 50% in size
#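 HEK293 cells carrying firefly luciferase reporters were seeded at 2,500 per well in Opti-MEM and cultured for 24 h. They were then treated with compounds at up to 57.5 uM final for 24 h at 37 degrees C before Dual-Glo luminescence readout.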
# HTT-AS promoter – Primary qHTS for Identification of Small Molecule Activators of Huntingtin-Antisense Promoter Activity; HEK293 HTT-AS promoter firefly luciferase reporter, 24 h; response scale: percent change from vehicle, -100% = no light; Potency, µM (highest dose often 57.5 µM), without a hit: at the highest dose activity change, positive = activation, actives largely listed as activators; actives 0.24% (n = 48,000); AID 1508624, 2021; note: nearly all actives have a fitted effect of over 55% in size
#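 Quantitative HTS used concentration series of up to 57.5 uM final on HEK293 luciferase reporter cells, 24 h at 37 degrees C. Readout was Dual-Glo firefly luminescence.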
# NTMT1 inh – Primary qHTS for Inhibitors of N-terminal methyltransferase 1 (NTMT1): MTaseGlo Assay | NTMT1 MTase-Glo SAH luminescence, purified enzyme | Potency, µM (top dose mostly 114 µM), for the others: at the top dose activity change, negative = inhibition, hits mostly inhibitors | AID 1645870, 2021 | actives 2.5% (n = 59,000) | N-terminal Xaa-Pro-Lys N-methyltransferase 1 (Homo sapiens), Q9BV86;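 note: plate controls were DMSO vehicle for no effect and no enzyme for full effect; nearly all actives have a fitted effect of over 65% in size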
# FH mod – Identification of activators of human fumarate hydratase by quantitative high-throughput screening. AID 1347055, 2019. actives 0.22% (n = 54,000). FH coupled MDH/diaphorase resazurin fluorescence, 15 min. Fumarate hydratase, mitochondrial (Homo sapiens), P07954. Potency, µM (highest dose often 79.9 µM), inactives show at the highest dose activity change, negative = inhibition, actives largely listed as inhibitors; note: % is set by controls: 0 for no effect and ±100 for the full control effect; the screen sought activators but most active calls are inhibition curves; nearly all actives have a fitted effect of over 45% in size
# Target sequence (P07954 whole entry, looked up): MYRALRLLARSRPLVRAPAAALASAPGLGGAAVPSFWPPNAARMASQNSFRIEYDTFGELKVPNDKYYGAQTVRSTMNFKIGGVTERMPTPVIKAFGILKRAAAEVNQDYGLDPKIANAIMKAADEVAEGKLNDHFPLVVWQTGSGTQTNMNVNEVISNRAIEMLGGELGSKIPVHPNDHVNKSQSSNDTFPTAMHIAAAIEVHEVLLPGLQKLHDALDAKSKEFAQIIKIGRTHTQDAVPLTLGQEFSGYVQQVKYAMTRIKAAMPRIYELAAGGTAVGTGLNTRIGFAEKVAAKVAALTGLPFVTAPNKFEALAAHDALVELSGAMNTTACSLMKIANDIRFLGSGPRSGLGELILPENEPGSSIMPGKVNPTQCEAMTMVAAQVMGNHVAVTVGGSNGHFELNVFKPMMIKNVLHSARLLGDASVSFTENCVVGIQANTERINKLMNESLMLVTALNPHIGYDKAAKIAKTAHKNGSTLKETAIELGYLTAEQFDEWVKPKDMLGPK
# * hit, by the source's call; ? = inconclusive; nt = not tested or not shown; ! = repeats disagree; [ ] = remark or other dose. Calls come from the whole dose curve; as a rule, active = well fitted curve in the direction sought with a large enough effect; inconclusive = small, poorly fitted or top-dose-only effect, or another doubt; inactive = no such curve, though single readings can be large; an effect the other way counts as inactive or inconclusive. Potency is the fitted concentration of half-maximal effect.
SMILES,HTT promoter inh,HTT-AS promoter,NTMT1 inh,FH mod
O=C(Nc1nc2c(F)cc(F)cc2s1)c1ccc(S(=O)(=O)N2CCc3ccccc32)cc1,22µM*,-56%,7%,-4%
Cc1cnc(-c2ccccc2C(C)C)nc1NCc1ccc(C2CCCNC2)cc1 (configuration not stated),nt,nt,-2%[57.5 µM],nt
CC(=O)Nc1sc2c(c1-c1cnn(C(C)=O)c1)CCNC2,nt,nt,-10%,nt
COc1ccccc1N1CCN(c2ccc(NC(=O)c3ccc(C)cc3)cc2C(=O)O)CC1,-20%,7%,?,-10%
COc1ccccc1C(=O)N1CCC(c2noc(-c3ccc(S(=O)(=O)N4CCCC4)cc3)n2)CC1,25µM*,-41%,7%,-11%
CC(C)N(CCCNC(=O)Nc1ccc(C(C)(C)C)cc1)C[C@H]1O[C@@H](n2cc(Br)c3c(N)ncnc32)[C@H](O)[C@@H]1O,nt,nt,8.9µM*,3%
Oc1ccc(Nc2ccccc2F)c2cccnc12,nt,nt,28µM*,nt
CC(CCC1(O)OC2CC3C4CC=C5CC(O[C@@H]6O[C@H](CO)[C@@H](O[C@@H]7O[C@H](CO)[C@@H](O)[C@H](O)[C@H]7O)[C@H](O)[C@H]6O[C@@H]6O[C@@H](C)[C@H](O)[C@@H](O)[C@H]6O)CCC5(C)C4CCC3(C)C2C1C)CO[C@@H]1O[C@H](CO)[C@@H](O)[C@H](O)[C@H]1O (some centres not stated),nt,nt,-5%[12.6 µM],-3%[20.6 µM]
COc1cc(C(=O)O)ccc1NC(=O)[C@@H]1N[C@@H](CC(C)(C)C)[C@](C#N)(c2ccc(Cl)cc2F)[C@H]1c1cccc(Cl)c1F,nt,nt,11µM*,nt
O=C(Nc1ccc2oc(-c3cccnc3)nc2c1)c1ccc(-c2ccc(OC(F)(F)F)cc2)o1,-21%,-11%,50µM*,-4%
COc1ccc2c(c1)c(=O)c(S(=O)(=O)c1ccc(C)cc1)cn2Cc1ccccc1C,?,-38%,11%,-13%
O=C1NC(=Nc2ccccc2F)S/C1=C\c1ccc(C(=O)O)cc1,nt,nt,-19%[57.5 µM],?
CC(C)(C)c1ccc(S(=O)(=O)N2CCC(c3ccncc3)CC2)cc1,16µM*,-88%,3%,-7%
CC(=O)Nc1sc2c(c1-c1nc3ccccc3s1)CN(C1COC1)C2,nt,nt,-14%,nt
COCCCNC(=O)c1ccc(Cn2c(=O)c3ccccc3n(CC(=O)Nc3ccc(C)cc3C)c2=O)cc1,-8%,-4%,?,-22%
O=C(NC1CCN(Cc2ccccc2)CC1)c1ccc(Cn2c(=O)c3ccccc3n(Cc3ccccc3)c2=O)cc1,-21%,-23%,79µM*,2%
Cc1ccc(Nc2nn3c(=O)c4cc5c(cc4nc3s2)OCO5)cc1Cl,-6%,-13%,-9%,3%
CC=CCC(C)C(O)C1C(=O)NC(CC)C(=O)N(C)CC(=O)N(C)C(CC(C)C)C(=O)NC(C(C)C)C(=O)N(C)C(CC(C)C)C(=O)NC(C)C(=O)NC(C)C(=O)N(C)C(CC(C)C)C(=O)N(C)C(CC(C)C)C(=O)N(C)C(C(C)C)C(=O)N1C (configuration not stated),nt,nt,34%[57.5 µM],-14%[53.3 µM]
COc1cccc(-n2cc(C(=O)Nc3ccccc3C(N)=O)c3ccccc3c2=O)c1,-3%,-20%,89µM*,8%
CCOc1ccc(-n2nc3ccc(NC(=O)c4ccc(-c5cccc(Cl)c5)o4)cc3n2)cc1,?,-67%,79µM*,-5%
CCCCCCCCCCCCCCCCCCN(CCCCCCCCCCCCCCCCCC)CCCN(CCO)CCO,nt,nt,nt,-15%[53.3 µM]
C[C@@H]1O[C@@H](O[C@H]2[C@H](O[C@H]3[C@H](O[C@H]4CC[C@@]5(CO)C(CC[C@]6(C)C5CC=C5C7CC(C)(C)C[C@@H](O)[C@]7(C)CC[C@]56C)C4(C)C)O[C@H](C(=O)O)[C@@H](O)[C@@H]3O)OC[C@@H](O)[C@@H]2O)[C@H](O)[C@H](O)[C@H]1O (some centres not stated),nt,nt,17%[12.6 µM],-1%[20.6 µM]
Cc1oc2ncnc(N3CCCCC3)c2c1C(=O)Nc1cccc(F)c1,-11%,-19%,-24%,-17%
CN1CCN(c2cccc(Nc3nn4c(=O)c5ccc(N(C)C)cc5nc4s3)c2)CC1,nt,nt,50µM*,nt
N#CC1=C2SCN(C3CCCCC3)CN2C(=O)CC1c1ccc(Br)cc1 (configuration not stated),-22%,-12%,35µM*,-25%
SMILES,HTT promoter inh,HTT-AS promoter,NTMT1 inh,FH mod
CC1(C)CC[C@]2(C(=O)O)CC[C@]3(C)C(=CCC4[C@@]5(C)C[C@@H](O)[C@H](O)[C@](C)(CO)C5CC[C@]43C)[C@@H]2[C@@H]1O (some centres not stated),nt,nt,16%[29.8 µM],9%[53.3 µM]
O=c1c2ccccc2nc2sc(Nc3cccc(N4CCNCC4)c3)nn12,nt,nt,50µM*!,nt
COc1ccc2c(c1)c(C1=C(c3c[nH]c4ccccc34)C(=O)NC1=O)cn2CCCN(C)C,-22%,-8%,14µM*,-7%[53.3 µM]
COc1cc(-c2nc3nc[nH]n3c2Nc2ccc(C(C)C)cc2)ccc1O,-20%,-22%,45µM*,-32%
c1ccc(N2CCN(c3ncnc4c3nc3n4CCCC3)CC2)cc1,13µM*,-65%,0%,-4%
CC1CCc2nc3ncn(Cc4ccc(Cl)cc4)c(=O)c3cc2C1 (configuration not stated),47%,3.2µM*,?,-1%
CN1CCN(C2CCC(n3cc(-c4ccc(Oc5ccccc5)cc4)c4c(N)ncnc43)CC2)CC1 (configuration not stated),nt,nt,28µM*!,14%
NCc1ccc(OCCCc2sc(-c3ccc4c(c3)/C(=N/Nc3nc5ccccc5s3)CCC4)nc2C(=O)O)cc1,nt,nt,40µM*!,14%
O=C1CCCC2=C1C(c1ccncc1)N=C(Nc1nc3ccccc3o1)N2 (configuration not stated),nt,nt,11%,nt
CCOc1ccccc1C(=O)N1CCC(c2nc3ccccc3o2)CC1,-20%,-34%,89µM*,-6%
Cc1ccc(C)c(N2CCN(C(=O)c3ccc(NC(=O)c4nsc5ccccc45)cc3)CC2)c1,-24%,?,-15%,-29%
Cn1c(=O)c2sccc2n2c(CCCC(=O)Nc3ccc(Oc4ccc(Cl)cc4)cc3)nnc12,40µM*,-27%,8%,?
CCOC(=O)c1c(NC(=O)/C=C/c2ccc(OC)c(OC)c2)sc(C(C)=O)c1C,-8%,-13%,5%,1%
Cc1ccc(Cl)cc1-n1ncc2c(N3CCN(Cc4ccccc4)CC3)ncnc21,13µM*,-95%,-3%,?
O=C(NC1CCCc2c1cnn2-c1ccc(F)cc1F)c1cnon1 (configuration not stated),nt,nt,7%,nt
CCOC(=O)Cc1ccc(NC(=O)n2ncc3cc(Cl)ccc32)cc1,0.25µM*,-91%,-19%,?
CC(C)n1c(=O)cc(N[C@@H](C)c2ccccc2)[nH]c1=O,nt,nt,-17%,nt
N#Cc1c(-n2ncnc2-c2ccccc2C(F)(F)F)sc2c1CCCCC2,1.1µM*,-53%,-2%,-15%
CN(C)CCN(Cc1ccc(-c2ccc(CNCCc3ccccc3)cc2)cc1)C(=O)CCC1CCCC1,nt,nt,0%[57.5 µM],-6%
